From PubChem BioAssay AID651821 (The Scripps Research Institute Molecular Screening Center, 2012)
The campaign covered roughly 370,000 compounds. About 4,700 (1.3%) were called active. The full list was thinned out, with actives kept by preference. Unmarked numbers belong to inactive results.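 Rule for the calls: active = inhibition above the plate cutoff, the mean of all test compounds on that plate plus 3 SD (cut at about 35% in these data); inactive = the rest.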

experiment: binders of r(CAG) RNA repeats, primary screen, biochemical, fluorescence (AID 651821); settings: r(CAG) RNA repeat, TO-PRO-1 dye displacement fluorescence; at 3 µM; active compounds read high;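 note: 0% = DMSO alone and 100% = 100 µM mitoxantrone as full dye displacement; higher means more dye released from RNA so lower well fluorescence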

Compound	inhibition
O=S(=O)(NC(=S)Nc1ccccc1)c1ccc(F)cc1	1.19%
Cc1ccc2nc(-c3ccc(CN4CCC(n5cc(-c6ccccc6)[nH]c5=O)CC4)cc3)c(-c3ccccc3)nc2c1	9.33%
Cc1ccc(C)c2c1cc(C)c1nnc(SCC(=O)Nc3cccc(C(=O)O)c3)n12	2.06%
CCOC(=O)C1=C(C)NC(SC)=NC1c1ccccc1 (stereo not given)	0.67%
COc1ccc(C(CNC(=O)c2ccc(S(=O)(=O)Nc3ccccc3C)cc2)N2CCOCC2)cc1 (stereo not given)	-3.71%
CCc1cc(-c2nnc(SCC(=O)NC3CC3)n2C)cs1	-0.55%
COC(=O)Cc1nnn2c1[C@H](C)[C@@H](OC)c1cc(Br)ccc1-2	-0.28%
Cc1ccc(NC(=O)Cc2cccc(F)c2)c(S(=O)(=O)N2CCOCC2)c1	-0.87%
COCc1cc(N2CCN(C(=O)OC(C)(C)C)C[C@@H]2C)ccc1N1CCN(Cc2ccccc2)[C@H](C)C1	3.76%
CCCCOCCCNC(=O)C[C@H]1C[C@@]2(C(=O)OC)C(=C[C@H](C(C)(C)C)O[C@@H]2C)N(CCc2ccc(OC)c(OC)c2)C1=O	2.98%
C[C@@H]1ON(C)[C@H]2C[C@H]3c4[nH]c5cccc(-c6ccc7c(c6)OCO7)c5c4CCN3C[C@@H]12	6.14%
COC(=O)[C@H](C(C)C)N(CCc1cn(Cc2ccccc2)nn1)S(=O)(=O)c1ccc(F)cc1Br	3.36%
C[C@@H]1CN([C@@H](C)CO)S(=O)(=O)c2ccc(-c3ccc(C(=O)N(C)C)cc3)cc2O[C@@H]1CN(C)Cc1ccccc1C(=O)O	3.43%
COc1ccc(CSc2nnc(SCC(=O)Nc3ccccc3C(F)(F)F)s2)cc1	0.71%
COC[C@@H]1CCCN1c1ccc2c(c1)O[C@H](C)CCN(C1CC1)S2(=O)=O	0.67%
O=C(NC(=S)Nc1ccc(S(=O)(=O)Nc2ncccn2)cc1)c1cccc(Br)c1	5.78%
Cc1ccc(Sc2cc(C(=O)c3ccccc3C(=O)O)ccc2[N+](=O)[O-])cc1	72.1% (active)
CCOC(=O)c1cccc(NC(=O)CN(C)S(=O)(=O)c2ccc(-c3cocn3)s2)c1	2.95%
CSc1ccc(CN(C)CC(=O)NCc2ccc(F)cc2)cc1	-7.36%
O=C(C1CCN(S(=O)(=O)c2ccccc2)CC1)N1CCN(C2CCCCC2)CC1	2.76%
O=C(Nc1ccc(S(=O)(=O)N2CCOCC2)cc1)c1ccc2ncsc2c1	5.29%
Cc1cccc(C)c1NC(=O)C(c1cccc2ccccc12)n1c(=O)c(-c2ccco2)nc2ccccc21 (stereo not given)	43.8% (active)
Cc1nnc(NC(=O)Nc2ccc(Cl)c(Cl)c2)s1	41.7% (active)
COC(=O)C1=C(C)N(Cc2ccc(C(F)(F)F)cc2)C(=NCc2ccccc2)NC1c1ccccc1C(F)(F)F (stereo not given)	1.95%
Cc1c(C)c2c(OCC(=O)NCCCO)cc3c(c2oc1=O)CCC(C)(C)O3	-6.81%
Cc1ccc(C2=CCN(C)C(=O)N2c2ccc(Cl)cc2)cc1	6.97%
COc1ccc(C(=O)CSc2nnc(-c3cnccn3)n2-c2ccc(C)cc2)cc1	4.26%

Compound	inhibition
O=C(NC1CCCCN(Cc2cccc(C(F)(F)F)c2)C1=O)c1ccccc1I (stereo not given)	-0.65%
COC(=O)c1sccc1NS(=O)(=O)c1ccc(F)cc1F	1.91%
O=C(Nc1ccc(S(=O)(=O)Nc2nccs2)cc1)c1cc(-c2ccncc2)nc2ccccc12	47.9% (active)
COc1ccc(-n2c(SCC(=O)Nc3ccc(C)c(Cl)c3)nc3ccccc3c2=O)cc1	16.1%
O=C1c2cccc3cccc(c23)C(=O)N1c1cccc(O)c1	4.62%
Cc1cc(C(=O)OCC(=O)Nc2nccs2)c2ccccc2n1	6.91%
COc1ccc(CNC(=O)COC(=O)C(CCSC)N2C(=O)c3ccccc3C2=O)cc1 (stereo not given)	3.76%
COc1ccccc1OC(C)C(=O)Nc1ccc(S(=O)(=O)Nc2nccs2)cc1 (stereo not given)	19.7%
CN(C)S(=O)(=O)c1cccc(C(=O)N/N=C\c2ccco2)c1	3.29%
Cc1nnc(SCC(=O)Nc2ccc(S(=O)(=O)Nc3ccc(Cl)nn3)cc2)s1	16.9%
C=CCN1C(=O)[C@H](CC(=O)N2CCN(C(=O)OCC)CC2)[C@@]2(C(=O)OCC)CCCC=C12	0.1%
COC(=O)C1CN(CCc2ccccc2)CCS(=O)(=O)N1Cc1ccc(F)cc1 (stereo not given)	5.69%
Nc1cccc(-c2cncc(N3CCN(Cc4ccccn4)CC3)n2)c1	2.15%
COc1cccc(CNC(=O)C2CCCN(c3nc4ccccc4o3)C2)c1OC (stereo not given)	4.36%
CC(Oc1ccccc1[N+](=O)[O-])C(=O)N/N=C/c1ccoc1 (stereo not given)	6.95%
COc1ccc2c(c1)N(C)/C(=C1/SC(=S)N(NC(C)=O)C1=O)S2	5.15%
Cc1ccc2cc(/C=N/Nc3ccc(C(=O)O)cc3)c(Cl)nc2c1	41.6% (active)
Cc1noc(NS(=O)(=O)c2ccc(N3CC(O)=C(c4ccccc4)C3=N)cc2)c1C	2.76%
COc1ccc(N2CCN(CCNS(=O)(=O)c3ccc([N+](=O)[O-])cc3)CC2)cc1	0.28%
Cc1c[nH]c2cccc(-c3ccc(Cl)cc3)c12	1.17%
CCn1c2ccccc2c2cc(NC(=O)CSc3nnc(-c4ccccc4)n3-c3ccc(C)cc3)ccc21	11.4%
COc1ccc(-c2csc3ncnc(N4CCN(S(=O)(=O)c5cccc(F)c5)CC4)c23)cc1	3.79%
O=C(CN1CCN(C(=O)c2ccco2)CC1)Nc1ccc2c(c1)OCO2	0.64%
NS(=O)(=O)c1ccc(CNC(=S)NC(=O)c2ccco2)cc1	0.4%
O=C(COC(=O)c1ccc2ncsc2c1)Nc1ccc(Cl)cc1	7.21%
Fc1cccc(Cc2c(-c3cccc(Cl)c3)nc3ccc(Br)cn23)c1	48.3% (active)
Cc1cc(NS(=O)(=O)c2ccc(NC(=S)NC(=O)c3ccc(F)cc3Cl)cc2)no1	33.1%

Compound	inhibition
COCC(=O)N[C@@H]1C[C@@H]2O[C@@H](CO)CC[C@@H]2O[C@@H]1CCc1ccc(-c2ccccc2)cc1	-0.99%
CC1(Cc2cccc(C#N)c2)C(=O)Nc2ccc(-c3cccc(C(F)(F)F)c3)cc21 (stereo not given)	2.77%
Cc1sc2nc(SCC(=O)c3ccc(O)c(O)c3)n(Cc3ccco3)c(=O)c2c1C	60.5% (active)
COCCNC(=S)Nc1cc(S(=O)(=O)N2CCOCC2)ccc1N1CCCCC1	1.62%
Cc1ccc(S(=O)(=O)N2CCN(C(=O)c3ccccc3-c3nc4ccccc4s3)CC2)c(C)c1	-1.03%
Cc1c(CCC(=O)N[C@@H](CC(C)C)C(=O)O)c(=O)oc2c(C)c3oc4c(c3cc12)CCCC4	38.4% (active)
CCOc1ccc(Br)cc1S(=O)(=O)Nc1ccc(S(=O)(=O)Nc2cc(C)on2)cc1	14.9%
O=C(O)c1ccc(N=NN2CCOCC2)cc1	3%
O=C(c1c[nH]c2ccccc12)N1CCC(Oc2cccnc2)CC1	0.25%
CCCOc1ccc(Cn2c(O)cc(=O)[nH]c2=O)cc1	37.6% (active)
Cc1ccc(C)c(-n2c(SCC(=O)O)nc3sc4c(c3c2=O)CCCC4)c1	27.1%
O=c1cc(CN2CCN(S(=O)(=O)/C=C/c3ccccc3)CC2)c2ccc(O)cc2o1	40% (active)
Cc1cccc(OCC(=O)NC2CC(C)(C)NC(C)(C)C2)c1	0.76%
CC1(C(=O)NS(=O)(=O)c2ccccc2)CCN1C(=O)C/C=C/c1ccccc1 (stereo not given)	7.12%
C=CCSc1nnc(N2C(=O)C(O)=C(C(=O)c3ccco3)C2c2ccc(F)cc2)s1 (stereo not given)	18.7%
CC(C)c1nc(SCC(=O)Nc2cccc(C(=O)O)c2)c2c3c(sc2n1)CCCC3	69.3% (active)
COc1cccc(CNCCc2c[nH]c3ccccc23)c1OCc1ccccc1F	4.43%
O=C(COC(=O)c1ccc(Oc2ccccc2)cc1)Nc1nnc(-c2ccccc2)o1	39.7% (active)
COc1ccccc1C1C(C#N)=C(N)Oc2c1c(-c1ccccc1)nn2-c1ccccc1 (stereo not given)	54.6% (active)
Cc1cc(C)c2oc(C(=O)Nc3ccc(S(=O)(=O)Nc4nccc(C)n4)cc3)cc(=O)c2c1	1.83%
Cc1cccc(CS(=O)(=O)c2ncc(Cl)c(C(=O)Nc3ccc(F)cc3)n2)c1	2.26%
COC(=O)C1=C(C)N(Cc2ccc(C(F)(F)F)cc2)C(=NCc2ccc(C(F)(F)F)cc2)NC1c1cccc(Cl)c1 (stereo not given)	2.08%
Cc1ccc(NC(=S)NNC(=O)CSc2nnc(SCc3ccccc3Cl)s2)cc1	47.2% (active)
CCCCCCCCN1C(=O)[C@@H](CC(=O)N2CCN(C(=O)OCC)CC2)C[C@@]2(C(=O)OC)C1=C[C@H](C1CCCC1)O[C@@H]2C	5.15%
COc1ccc(-c2nn(-c3ccccc3)cc2/C=C\C(=O)Nc2ccc(C(=O)O)cc2)cc1	83.7% (active)
COc1ccc(CCNC(=O)CN2CCC(n3nnc4cc(F)ccc43)CC2)cc1OC	-9.88%
